Inconclusive results are not listed. Calls of active or inactive are those of the source.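 How the source made its calls, unless noted: active means efflux inhibition above 0.42, the validation set average plus 4 SD; inconclusive means no clear call, values can overlap the other calls; inactive means the rest.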
Experiments:
[1] = yeast TOR pathway RPL19A-GFP modulators, primary screen, cell-based, S. cerevisiae, multiplex flow cytometry (AID 1862; in the data active means percent of DMSO control GFP below about 86%;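 further: lower values mimic rapamycin by blocking the RPL19A rise seen in DMSO cells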); conditions: S. cerevisiae RPL19A-GFP strain, flow cytometry fluorescence, 3 h; at 10 µM; stronger effect = lower value
[2] = modulators of MEP2-GFP levels in yeast, primary screen, S. cerevisiae, multiplex flow cytometry (AID 1867;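 active means GFP response, as percent of the DMSO control, above the screen-wide mean plus 3 SD, about 139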;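 further: median GFP channel fluorescence of barcode-gated MEP2-GFP cells measured by flow cytometry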); conditions: S. cerevisiae MEP2-GFP strain, 3 h, at 10 µM, stronger effect = higher value, 100% means same as DMSO wells
[3] = modulators of CIT2-GFP expression in yeast, primary screen, S. cerevisiae, GFP fusion, multiplex flow cytometry (AID 1870;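 active means percent response above a set limit, the screen-wide mean plus 3 SD, cut at about 130% in these data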;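 further: barcoded CIT2-GFP strain pooled with four other GFP strains with rapamycin as positive control; median GFP fluorescence per well over plate mean of DMSO wells so 100% = DMSO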); conditions: 3 h, at 10 µM, stronger effect = higher value
[4] = modulators of LAP4-GFP expression in yeast, primary screen, S. cerevisiae, multiplex flow cytometry (AID 1873;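 active means GFP signal, as percent of the solvent control, above the screen mean plus 3 SD, about 149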); conditions: 3 h, at 10 µM, stronger effect = higher value
[5] = modulators of AGP1-GFP expression in yeast TOR pathway, primary screen, cell-based, multiplex flow cytometry, S. cerevisiae (AID 1887;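 active means GFP signal above the screen-wide mean plus 3 SD, that is over about 124.5% of the solvent control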;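 further: AGP1-GFP fusion strain of S. cerevisiae within a five-strain barcoded multiplex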); conditions: 3 h, at 10 µM, stronger effect = higher value
[6] = inhibitors of CD8+ T cell-vesicle binding, pilot screen, LFA-1/ICAM-1 modulator project, MLPCN validation set, flow cytometry (AID 2523;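 active means response below a set limit, under 55% cells CD8-positive and vesicle-bound, and CD8 cells' 90th-percentile brightness under 279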;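 on vesicle binding response: mean PE anti-B7-1 fluorescence of CD8+ cells relative to row control; 100% = QL9-loaded vesicles with DMSO vehicle in the same plate row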); conditions: 2C mouse CD8+ T cells, at 7 µM, stronger effect = lower value; double positive events: measured here: CD8+/vesicle+ event percentage
[7] = target: Integrin beta-1 (Homo sapiens) + Integrin alpha-4 (Homo sapiens) (UniProt P13612+P05556); assay: inhibition of HUTS-21 binding to VLA-4, pilot screen, VLA-4 allosteric modulator project, U937 cells, HUTS-21 mAb, flow cytometry, validation set (AID 2674;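 active means inhibition above 50%, about 3 SD of the validation set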;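 further: antibody binding induced by the VLA-4 ligand LDV present at three times its Kd; 0% = LDV ligand with antibody and no compound and 100% = antibody without LDV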); conditions: HUTS-21 LIBS mAb binding, at 6.7 µM, stronger effect = higher value, binding induced by LDV ligand
[8] = superoxide lowering in aged yeast cells, pilot screen, validation compound set (AID 2706;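 active means superoxide response below 65% of plate, a cut near 3 SD across the whole screen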;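 further: yeast exposed to compound for one week at 30 degrees C before staining; 100% = mean of all compound wells on the same plate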); conditions: S. cerevisiae aging, superoxide DHE fluorescence; at 10 µM; stronger effect = lower value
[9] = target: Beta-adrenergic receptor kinase 1 (Homo sapiens) (UniProt P25098); assay: GRK2 binders displacing RNA aptamer, biochemical, validation, human GRK2, bead flow cytometry (AID 488806;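 active means aptamer binding inhibition above 30%, about 3 SD of noise from non-fluorescent compounds; inactive means inhibition at or below 30%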); conditions: bead-bound GRK2, FAM-aptamer displacement, at 10 µM, stronger effect = higher value
[10] = target: Beta-2 adrenergic receptor (Homo sapiens) (UniProt P07550); assay: beta2AR agonists driving receptor internalization, pilot screen, cell-based, FAP fluorogen, flow cytometry, validation set (AID 504459;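 active means percent response above 42, roughly 3 SD of non-fluorescent test compounds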;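 further: agonist-driven loss of surface beta2AR via internalization measured by FAP dye flow cytometry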); conditions: Am2.2-beta2AR cells, FAP surface receptor flow cytometry; at 10 µM; stronger effect = higher value
[11] = target: AP-2 complex subunit beta (Homo sapiens) (UniProt P63010); assay: inhibitors of arrestin peptide binding to AP2, pilot screen, biochemical, validation set, GST-AP2 beads, flow cytometry (AID 504541;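 active means inhibition above 54%, about 3 SD of non-fluorescent compounds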;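 further: AP2 carries R879A mutation and is captured from E. coli lysate; bead-bound FITC arrestin peptide fluorescence measuring arrestin peptide binding to AP2; 0% = DMSO wells and 100% = excess unlabeled arrestin peptide control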); conditions: FITC arrestin peptide, at 10 µM, stronger effect = higher value, AP2 beta2 appendage fragment, R879A mutant
[12] = yeast V-ATPase proton transport modulators, S. cerevisiae, pHLuorin, HTS validation (AID 504600; in the data active means response above about 15%;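 further: plate controls were DMSO for no effect and reference compound for full effect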); conditions: S. cerevisiae pHLuorin cytosolic pH, at 10 µM, stronger effect = higher value
[13] = tested on: anti-desmoglein-3 scFv antibody binding to human DSG3; assay: inhibitors of anti-DSG3 scFv binding to DSG3, pilot screen, biochemical, validation compound set, bead-based, flow cytometry (AID 588368;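 active means binding below the plate cutoff, the plate median minus 3 SD, with a reading above zero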;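 further: signal is the median channel fluorescence of bead-bound GFP antibody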); conditions: Protein G beads, DSG3-Fc, scFv-GFP binding, at 10 µM, stronger effect = lower value
[14] = inhibitors of fungal efflux pumps CDR1, CDR2, MDR1, pilot screen, validation compound set, multiplex, phenotypic (AID 588506);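 further: Nile Red retained in cells so higher fluorescence means more efflux inhibition; 0 = negative control wells and 1 = enniatin B 25 µM full block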; conditions: S. cerevisiae pump-expressing triplex, Nile Red efflux flow cytometry; at 10 µM; stronger effect = higher value; the pumps come from Candida albicans
[15] = target: ATP-binding cassette sub-family B member 6 (Homo sapiens) (UniProt Q9NP58); assay: ABCB6 transporter inhibitors, pilot screen, K562-ABCB6 cells, flow cytometry, validation set (AID 588550;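 active means inhibition above the screen-wide mean plus 3 SD, about 51%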;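 further: 0% = DMSO wells and 100% = benzethonium chloride 70 µM positive control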); conditions: K562-ABCB6 porphyrin accumulation, 1 h, at 10 µM, stronger effect = higher value
[16] = promoters of myeloid differentiation in arrested cells, primary screen, cell-based, GFP/MAC1 double positive, flow cytometry, validation set (AID 588685;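 active means differentiation response of at least 50%, scaled between solvent and reference control, from cells with both markers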;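 further: compound exposure lasts four days before antibody staining and flow analysis; 0% = DMSO wells and 100% = 5 µM fulvestrant positive control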); conditions: ER-HoxA9 marrow cells, stronger effect = higher value, normalized: vehicle 0, fulvestrant 100

Chain of Beta-2 adrenergic receptor (Homo sapiens) (P07550 whole entry, looked up): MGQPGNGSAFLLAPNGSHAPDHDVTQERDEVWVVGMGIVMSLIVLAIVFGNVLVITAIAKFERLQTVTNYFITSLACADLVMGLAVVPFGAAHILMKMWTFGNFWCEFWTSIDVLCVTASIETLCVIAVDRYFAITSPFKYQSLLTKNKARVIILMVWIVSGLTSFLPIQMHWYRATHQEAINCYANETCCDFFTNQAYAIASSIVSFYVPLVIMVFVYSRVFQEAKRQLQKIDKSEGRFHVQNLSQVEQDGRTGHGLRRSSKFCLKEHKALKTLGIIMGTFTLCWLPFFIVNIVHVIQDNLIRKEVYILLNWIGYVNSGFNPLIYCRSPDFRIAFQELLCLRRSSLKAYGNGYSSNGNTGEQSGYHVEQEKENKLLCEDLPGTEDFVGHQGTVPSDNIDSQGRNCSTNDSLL
Chain of Integrin beta-1 (Homo sapiens) + Integrin alpha-4 (Homo sapiens) (P05556 whole entry, looked up): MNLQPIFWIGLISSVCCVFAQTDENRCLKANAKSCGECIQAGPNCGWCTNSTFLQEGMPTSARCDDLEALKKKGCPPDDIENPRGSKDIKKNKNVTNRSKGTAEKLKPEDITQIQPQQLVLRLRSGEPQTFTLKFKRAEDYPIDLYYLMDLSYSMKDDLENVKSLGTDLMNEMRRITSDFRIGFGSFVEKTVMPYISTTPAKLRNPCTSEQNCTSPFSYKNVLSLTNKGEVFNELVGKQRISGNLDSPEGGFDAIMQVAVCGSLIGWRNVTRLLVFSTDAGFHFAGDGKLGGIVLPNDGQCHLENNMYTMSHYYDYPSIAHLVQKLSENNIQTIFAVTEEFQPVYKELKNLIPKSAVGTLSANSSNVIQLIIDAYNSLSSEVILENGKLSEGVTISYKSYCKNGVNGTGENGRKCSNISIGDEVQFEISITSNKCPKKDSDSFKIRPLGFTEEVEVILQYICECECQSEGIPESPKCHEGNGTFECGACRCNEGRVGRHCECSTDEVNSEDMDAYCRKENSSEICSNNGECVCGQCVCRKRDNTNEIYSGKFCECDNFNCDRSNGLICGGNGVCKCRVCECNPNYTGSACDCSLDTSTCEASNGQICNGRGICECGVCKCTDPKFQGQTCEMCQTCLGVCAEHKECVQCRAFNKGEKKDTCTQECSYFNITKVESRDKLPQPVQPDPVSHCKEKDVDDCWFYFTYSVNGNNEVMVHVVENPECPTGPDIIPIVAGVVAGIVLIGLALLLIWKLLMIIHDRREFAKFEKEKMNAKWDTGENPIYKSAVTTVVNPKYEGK
Chain of Integrin beta-1 (Homo sapiens) + Integrin alpha-4 (Homo sapiens) (P13612 whole entry, looked up): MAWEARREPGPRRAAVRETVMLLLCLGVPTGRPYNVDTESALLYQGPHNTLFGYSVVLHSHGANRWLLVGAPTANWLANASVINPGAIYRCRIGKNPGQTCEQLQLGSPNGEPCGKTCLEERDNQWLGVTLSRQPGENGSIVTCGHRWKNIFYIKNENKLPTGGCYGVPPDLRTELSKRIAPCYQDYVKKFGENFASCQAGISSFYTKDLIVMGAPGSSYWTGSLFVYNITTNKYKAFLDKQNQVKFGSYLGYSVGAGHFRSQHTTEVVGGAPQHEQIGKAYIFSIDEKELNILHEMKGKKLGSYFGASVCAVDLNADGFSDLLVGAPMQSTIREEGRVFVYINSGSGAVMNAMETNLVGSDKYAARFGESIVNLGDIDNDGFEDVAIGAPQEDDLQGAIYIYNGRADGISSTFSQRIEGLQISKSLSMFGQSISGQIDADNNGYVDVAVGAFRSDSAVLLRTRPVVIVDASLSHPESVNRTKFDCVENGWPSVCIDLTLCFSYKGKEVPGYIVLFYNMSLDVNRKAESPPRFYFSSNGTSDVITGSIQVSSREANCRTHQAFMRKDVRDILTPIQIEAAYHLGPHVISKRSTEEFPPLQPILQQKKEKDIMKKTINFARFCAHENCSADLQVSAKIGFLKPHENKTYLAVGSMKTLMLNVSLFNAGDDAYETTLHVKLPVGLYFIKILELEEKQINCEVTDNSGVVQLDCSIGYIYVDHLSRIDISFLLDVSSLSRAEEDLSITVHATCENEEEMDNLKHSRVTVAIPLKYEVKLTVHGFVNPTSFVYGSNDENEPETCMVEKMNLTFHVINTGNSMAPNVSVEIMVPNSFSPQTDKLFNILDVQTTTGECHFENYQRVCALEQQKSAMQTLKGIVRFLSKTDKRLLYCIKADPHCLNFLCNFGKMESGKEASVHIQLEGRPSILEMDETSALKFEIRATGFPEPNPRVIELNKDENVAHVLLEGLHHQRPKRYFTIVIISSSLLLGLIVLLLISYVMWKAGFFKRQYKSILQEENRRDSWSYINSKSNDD
Chain of Beta-adrenergic receptor kinase 1 (Homo sapiens) (P25098 whole entry, looked up): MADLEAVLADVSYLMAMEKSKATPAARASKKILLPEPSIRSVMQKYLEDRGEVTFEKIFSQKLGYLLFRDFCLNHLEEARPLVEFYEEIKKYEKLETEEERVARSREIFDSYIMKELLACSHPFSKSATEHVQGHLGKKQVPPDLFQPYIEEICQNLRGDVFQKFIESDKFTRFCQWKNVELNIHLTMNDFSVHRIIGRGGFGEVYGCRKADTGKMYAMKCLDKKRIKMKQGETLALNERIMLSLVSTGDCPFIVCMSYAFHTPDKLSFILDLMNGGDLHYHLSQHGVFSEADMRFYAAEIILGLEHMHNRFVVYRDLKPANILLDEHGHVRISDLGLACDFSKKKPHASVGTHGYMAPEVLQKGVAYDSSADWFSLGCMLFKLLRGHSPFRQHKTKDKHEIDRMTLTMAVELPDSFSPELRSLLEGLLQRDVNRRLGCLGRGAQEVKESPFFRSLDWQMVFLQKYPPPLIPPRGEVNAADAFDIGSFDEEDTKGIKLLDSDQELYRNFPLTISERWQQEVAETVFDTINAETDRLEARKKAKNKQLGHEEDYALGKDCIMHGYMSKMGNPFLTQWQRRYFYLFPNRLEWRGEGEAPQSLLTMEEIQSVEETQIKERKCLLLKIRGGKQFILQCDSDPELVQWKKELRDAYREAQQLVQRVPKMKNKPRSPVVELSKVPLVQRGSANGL
Chain of ATP-binding cassette sub-family B member 6 (Homo sapiens) (Q9NP58 whole entry, looked up): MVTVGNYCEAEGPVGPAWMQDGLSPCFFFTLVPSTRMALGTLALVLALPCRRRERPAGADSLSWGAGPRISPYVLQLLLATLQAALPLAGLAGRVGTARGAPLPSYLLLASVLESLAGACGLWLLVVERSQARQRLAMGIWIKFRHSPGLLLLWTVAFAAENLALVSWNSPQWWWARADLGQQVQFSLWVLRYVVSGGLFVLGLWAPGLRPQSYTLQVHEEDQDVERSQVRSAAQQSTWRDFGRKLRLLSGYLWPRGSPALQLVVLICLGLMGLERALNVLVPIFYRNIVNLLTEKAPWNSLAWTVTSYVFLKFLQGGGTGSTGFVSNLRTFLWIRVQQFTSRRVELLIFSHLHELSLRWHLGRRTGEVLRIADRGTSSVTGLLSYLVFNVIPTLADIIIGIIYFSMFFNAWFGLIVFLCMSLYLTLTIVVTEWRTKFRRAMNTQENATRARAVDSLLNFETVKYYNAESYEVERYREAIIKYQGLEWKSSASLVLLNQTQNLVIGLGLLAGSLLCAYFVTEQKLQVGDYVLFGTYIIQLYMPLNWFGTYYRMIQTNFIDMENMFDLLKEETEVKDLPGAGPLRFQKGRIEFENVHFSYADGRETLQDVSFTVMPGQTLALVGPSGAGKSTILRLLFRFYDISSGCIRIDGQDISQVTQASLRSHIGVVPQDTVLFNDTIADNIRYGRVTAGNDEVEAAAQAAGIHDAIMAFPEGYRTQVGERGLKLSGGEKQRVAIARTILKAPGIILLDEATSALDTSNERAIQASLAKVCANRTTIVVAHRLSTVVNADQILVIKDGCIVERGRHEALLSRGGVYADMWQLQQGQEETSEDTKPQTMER
Chain of AP-2 complex subunit beta (Homo sapiens) (P63010 whole entry, looked up, the tested form may be a part, one chain of several): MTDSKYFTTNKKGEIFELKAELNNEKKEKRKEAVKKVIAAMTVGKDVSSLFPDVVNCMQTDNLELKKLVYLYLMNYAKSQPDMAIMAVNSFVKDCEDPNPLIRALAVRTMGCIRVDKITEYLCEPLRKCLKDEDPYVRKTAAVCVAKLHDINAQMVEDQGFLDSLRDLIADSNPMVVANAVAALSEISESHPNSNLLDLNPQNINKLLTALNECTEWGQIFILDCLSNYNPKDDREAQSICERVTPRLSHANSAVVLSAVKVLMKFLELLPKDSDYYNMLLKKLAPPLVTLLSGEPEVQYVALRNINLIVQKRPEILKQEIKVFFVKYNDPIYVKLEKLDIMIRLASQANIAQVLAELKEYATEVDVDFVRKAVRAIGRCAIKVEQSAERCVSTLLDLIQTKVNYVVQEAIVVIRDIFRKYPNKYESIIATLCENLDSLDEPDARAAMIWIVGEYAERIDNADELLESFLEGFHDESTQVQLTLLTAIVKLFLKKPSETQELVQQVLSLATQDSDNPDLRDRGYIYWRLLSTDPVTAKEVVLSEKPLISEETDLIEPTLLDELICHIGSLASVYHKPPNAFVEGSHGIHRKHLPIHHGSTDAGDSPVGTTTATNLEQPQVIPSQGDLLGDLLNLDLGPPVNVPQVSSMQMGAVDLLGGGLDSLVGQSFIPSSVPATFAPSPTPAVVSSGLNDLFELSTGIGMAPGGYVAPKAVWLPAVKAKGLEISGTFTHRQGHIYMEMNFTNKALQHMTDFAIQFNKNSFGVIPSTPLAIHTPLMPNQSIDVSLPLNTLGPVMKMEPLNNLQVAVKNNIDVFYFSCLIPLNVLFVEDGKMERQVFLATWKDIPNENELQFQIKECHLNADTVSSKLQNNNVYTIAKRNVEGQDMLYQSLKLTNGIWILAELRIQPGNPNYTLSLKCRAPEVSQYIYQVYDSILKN

| SMILES | percent of DMSO control GFP [1] | GFP response vs DMSO [2] | percent response of DMSO control [3] | GFP response vs DMSO [4] | GFP response, % of DMSO [5] | double positive events [6] [%] | vesicle binding response [6] | inhibition [7] | superoxide response (% of plate) [8] | aptamer binding inhibition [9] | response [10] | inhibition [11] | response [12] | binding (% of control) [13] | efflux inhibition (fraction of control) [14] | inhibition [15] | differentiation response [16] |
| --- | --- | --- | --- | --- | --- | --- | --- | --- | --- | --- | --- | --- | --- | --- | --- | --- | --- |
| CC12CCC(C(=O)N3CCc4ccccc43)(CC1=O)C2(C)C (stereo not drawn) | 101% (inactive) | 102% (inactive) | 97.6% (inactive) | 95.9% (inactive) | 91.2% (inactive) | 60.3 | 115% (inactive) | -2.43% (inactive) | 108% (inactive) | 13% (inactive) | -16.3% (inactive) | 5.6% (inactive) | 2.72% (inactive) | 102% (inactive) | -0.24 (inactive) | 4% (inactive) | -10.4% (inactive) |
| c1ccc(Nc2cccc3c(Nc4ccccc4)cccc23)cc1 | 104% (inactive) | 107% (inactive) | 105% (inactive) | 88.7% (inactive) | 97.8% (inactive) | 62 | 284% (inactive) | -28.5% (inactive) | 98.3% (inactive) | 1% (inactive) | 6.03% (inactive) | 21.9% (inactive) | 0.51% (inactive) | 91.6% (inactive) | 0.18 (inactive) | -26% (inactive) | 14.9% (inactive) |
| CCc1nc2ccccc2c(NC(=O)CN2CC(C)CC(C)C2)c1C (stereo not drawn) | 99% (inactive) | 105% (inactive) | 101% (inactive) | 90.7% (inactive) | 96.2% (inactive) | 63.1 | 179% (inactive) | -7.72% (inactive) | 105% (inactive) | -2% (inactive) | 0.46% (inactive) | -1.11% (inactive) | 9.89% (inactive) | 93.8% (inactive) | 0.11 (inactive) | 10% (inactive) | 0.24% (inactive) |
| COc1cc(C(=O)Nc2ccc(N(C)C)cc2)c([N+](=O)[O-])cc1OC | 100% (inactive) | 104% (inactive) | 101% (inactive) | 104% (inactive) | 98.6% (inactive) | 63.5 | 224% (inactive) | -3.57% (inactive) | 101% (inactive) | 4% (inactive) | -1.8% (inactive) | 2.96% (inactive) | 0.28% (inactive) | 93.2% (inactive) | -0.2 (inactive) | 7% (inactive) | 4.15% (inactive) |
| O=C(CN1C(=O)C2CCc3[nH]c4ccccc4c3C2C1=O)N1CCCC1 (stereo not drawn) | 89.1% (inactive) | 121% (inactive) | 106% (inactive) | 78.1% (inactive) | 87.3% (inactive) | 48 | 72.2% (active) | 22.9% (inactive) | 95.1% (inactive) | 3% (inactive) | -15.3% (inactive) | -3.8% (inactive) | -4.07% (inactive) | 103% (inactive) | 0.09 (inactive) | 9% (inactive) | 4.91% (inactive) |
| Cc1nc(N)sc1C(=O)N/N=C/c1ccco1 | 105% (inactive) | 107% (inactive) | 109% (inactive) | 114% (inactive) | 115% (inactive) | 62.5 | 145% (inactive) | -3.77% (inactive) | 89.3% (inactive) | -1% (inactive) | -0.95% (inactive) | 6.36% (inactive) | -5.39% (inactive) | 105% (inactive) | 0.08 (inactive) | -15% (inactive) | -4.57% (inactive) |
| CCCC(=O)O[C@]1(C(=O)CCl)[C@@H](C)C[C@H]2[C@@H]3CCC4=CC(=O)C=C[C@]4(C)[C@@]3(F)C(=O)C[C@@]21C | 93.7% (inactive) | 134% (inactive) | 111% (inactive) | 85.8% (inactive) | 87.3% (inactive) | 65.1 | 147% (inactive) | 1.61% (inactive) | 98.4% (inactive) | 3% (inactive) | -4.94% (inactive) | 11.3% (inactive) | -7.84% (inactive) | 94.1% (inactive) | 0.23 (inactive) | 8% (inactive) | 0% (inactive) |
| COc1ccc(C(CC(=O)N2CCOCC2)C(C)C)cc1 (stereo not drawn) | 100% (inactive) | 99.6% (inactive) | 101% (inactive) | 118% (inactive) | 106% (inactive) | 55.7 | 56.1% (inactive) | 2.3% (inactive) | 77.9% (inactive) | 3% (inactive) | -9.06% (inactive) | -2.4% (inactive) | 1.44% (inactive) | 95.3% (inactive) | -0.06 (inactive) | 7% (inactive) | -18.4% (inactive) |
| CC(C)C[C@H]1C(=O)N2CCC[C@H]2[C@]2(O)O[C@](NC(=O)[C@@H]3C=C4c5cccc6[nH]c(Br)c(c56)CC4N(C)C3)(C(C)C)C(=O)N12 (stereo partly drawn) | 106% (inactive) | 105% (inactive) | 99.7% (inactive) | 102% (inactive) | 104% (inactive) | 49.2 | 107% (inactive) | -7.79% (inactive) | 97.8% (inactive) | 0% (inactive) | -5.85% (inactive) | -3.14% (inactive) | 3.49% (inactive) | 99.8% (inactive) | 0.58 (active) | -91% (inactive) | 1.28% (inactive) |
